# From PubChem BioAssay
# Values joined by “and” are separate entries in the source; they are usually repeats but may differ in a detail not shown here. Identical values can stand only once. Inconclusive results are not listed. A structure can be active in one record and inactive in another. Active and inactive are the calls of the source.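 Rule for the calls, unless noted: active = normalized viability below 100% at a tested concentration; inactive = the rest.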
# Experiments:
# [1] = viability loss in pontine glioma line – cell-based, SU-DIPG-XVII, MIPE5.0, CellTiter-Glo, qHTS, dose response (AID 1347060; cut-off not given, nearly all actives have AC50 up to about 26 µM;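 for AC50: cells exposed to compound for 48 hours before viability readout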); conditions: CellTiter-Glo ATP luminescence
# [2] = viability loss in pontine glioma line – cell-based, SU-DIPG-XIII, MIPE4.0, CellTiter-Glo, qHTS, dose response (AID 1347061; cut-off not given, nearly all actives have AC50 up to about 37 µM;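 note: cells exposed to compound for 48 hours before readout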); conditions: CellTiter-Glo ATP luminescence
# [3] = viability loss in pontine glioma line – cell-based, JHH-DIPG-1, MIPE4.0, CellTiter-Glo, qHTS, dose response (AID 1347062; cut-off not given, nearly all actives have AC50 up to about 27 µM;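 for AC50: cells exposed to compound for two days before readout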); conditions: JHH-DIPG-1 viability, CellTiter-Glo ATP luminescence
# [4] = viability loss in pontine glioma line – cell-based, SU-DIPG-IV, MIPE4.0, CellTiter-Glo, qHTS, dose response (AID 1347063; cut-off not given, nearly all actives have AC50 up to about 30 µM;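 note: compound exposure lasted 48 hours before the viability readout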); conditions: CellTiter-Glo ATP luminescence
# [5] = viability loss in pontine glioma line – cell-based, SU-DIPG-XIII, MIPE5.0, CellTiter-Glo, qHTS, dose response (AID 1347064; cut-off not given, nearly all actives have AC50 up to about 23 µM;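 for AC50: cells exposed to compound for 48 hours before the viability read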); conditions: CellTiter-Glo ATP luminescence
# [6] = viability loss in pontine glioma line – cell-based, SU-DIPG-XXV, MIPE5.0, CellTiter-Glo, qHTS, dose response (AID 1347065; cut-off not given, nearly all actives have AC50 up to about 26 µM;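 note: cells exposed to compound for 48 hours before ATP readout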); conditions: CellTiter-Glo ATP luminescence
# [7] = JHH-DIPG-1 glioma cell viability, MIPE5.0 library, CellTiter-Glo luminescence, qHTS (AID 1347067; cut-off not given, nearly all actives have AC50 up to about 26 µM;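 note: cells exposed to compound for 48 hours before readout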); conditions: JHH-DIPG-1 glioma viability, CellTiter-Glo ATP luminescence
# [8] = growth inhibition of DIPG cells – cell-based, MIPE5.0 library, qHTS (AID 1347068; cut-off not given, nearly all actives have IC50 up to about 30 µM); conditions: SU-DIPG-XXV viability
# [9] = growth inhibition of DIPG cells – cell-based, MIPE4.0 library, CellTiter-Glo luminescence, qHTS (AID 1347066; cut-off not given, nearly all actives have AC50 up to about 30 µM;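 note: cells exposed to compound for 48 hours before readout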); conditions: SU-DIPG-VI viability, CellTiter-Glo ATP luminescence
# [10] = viability loss with induced miR-34 in A549 – imaging, A549 dox-inducible miR-34, nuclei and caspase counts, primary screen (AID 1347080;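 active = compounds whose cell count with miR-34 switched on is under 0.7 times the count with it off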); conditions: A549 miR-34 inducible, Hoechst nuclei count, 48 h
# [11] = MELAS cybrid and Rieske KO viability enhancers – cell-based, MELAS cybrids, Rieske KO mouse fibroblasts, CellTiter-Glo, primary screen (AID 1508586;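 active = mean z-score across replicates of 1.96 or higher in either the MELAS or the Rieske mutant cell line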;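 note: z relative to plate mean and SD of compound and empty wells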); conditions: low glucose
# [12] = compounds altering HSF1 focus formation in cells – imaging, Selleck Cancer Library (AID 1347162; in the data active = plate-normalised HSF1 focus index below about 0.46); conditions: human cells, HSF1 nuclear foci imaging, at 10 µM; SSMD: measured here: HSF1 foci SSMD mean; cell count: measured here: cell number; plate-normalised HSF1 focus index: stronger effect = lower value
# [13] = drug combination growth inhibition, ovarian cancer – cell-based, oncology-focused library, rucaparib conditional, profiling panel (AID 1508598); conditions: patient-derived ovarian cancer cells, CellTiter-Glo viability, 144 h, stronger effect = lower value
# [14] = growth inhibition, single agent or in combination, cell-based, chromothripsis tumors, cisplatin or BGB combos (AID 1671449; in the data active = inhibition above about 80%;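 note: cells exposed for 96 hours; 0% = vehicle DMSO and 100% = killing by high DMSO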); conditions: LFS_MB_P medulloblastoma cells
# [15] = growth inhibition, single agent and combos, cell-based, chromothripsis tumors, cisplatin or BGB combos (AID 1671450; in the data active = inhibition above about 80%;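 note: cells exposed to compound for four days; 0% = vehicle DMSO and 100% = cell killing by high DMSO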); conditions: HDN33 neuroblastoma cells, stronger effect = higher value
# [16] = growth inhibition, single agents and combos, ICB984, cell-based, cisplatin or BGB combos, synergistic combos for chromothripsis tumors (AID 1671451; call rule not given here;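 note: cells exposed for 96 hours before readout; 0% = vehicle DMSO and 100% = killing by high DMSO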); conditions: ICB984 medulloblastoma cells, drug combinations, stronger effect = higher value
# [17] = growth inhibition, single agents and combos, HTB85, cell-based, BGB or cisplatin IC20 combos, synergistic combos for chromothripsis tumors (AID 1671453; in the data active = inhibition above about 80%;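 note: cells exposed for 96 hours before readout; 0% = vehicle DMSO and 100% = high DMSO killing control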); conditions: HTB85 osteosarcoma cells, drug combinations, stronger effect = higher value
# [18] = growth inhibition, MDA-MB-436, cell-based, BGB or cisplatin combos, synergistic combos for chromothripsis tumors (AID 1671458; call rule not given here;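 note: cells exposed for 96 hours; 0% = vehicle DMSO and 100% = killing by high DMSO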); conditions: MDA-MB-436 breast carcinoma growth inhibition, drug combinations, stronger effect = higher value
# [19] = BT084 cell growth, single and combined drugs, ICGC_MB145, cisplatin and BGB IC40 combos (AID 1671461; in the data active = inhibition above about 80%;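 note: cells exposed to drugs for 96 hours; 0% = vehicle DMSO and 100% = high DMSO full killing control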); conditions: BT084 medulloblastoma cells, drug combinations, stronger effect = higher value
# [20] = RCMB18 cell growth, single agent and combined, cisplatin and BGB IC40 combos (AID 1671462; in the data active = inhibition above about 80%;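 note: cells exposed to compound for four days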); conditions: RCMB18 medulloblastoma cells, stronger effect = higher value
# [21] = stronger effect = lower value, cell number ratio, induced over uninduced
# [22] = measured here: relative caspase fold change +Dox/-Dox
# [23] = measured here: total cells with miR-34 induction, stronger effect = lower value
# [24] = measured here: total cells without miR-34 induction
# [25] = MELAS cybrid survival, CellTiter-Glo 48 h, stronger effect = higher value
# [26] = Rieske KO mouse fibroblast survival, CellTiter-Glo 72 h
structure (smiles),measurement,setting,value
Nc1ncnc2ccccc12,outcome,[1],inactive
same,outcome,[2],inactive
same,outcome,[3],inactive
same,outcome,[4],inactive
same,outcome,[5],inactive
same,outcome,[6],inactive
same,outcome,[7],inactive
same,outcome,[8],inactive
O=C(NOCC(O)CO)c1cc(Br)c(F)c(F)c1Nc1ccc(I)cc1F (configuration not stated),AC50,[1],2090 nM (active)
same,AC50,[2],2640 nM (active)
same,AC50,[3],16600 nM (active)
same,AC50,[4],20900 nM (active)
same,AC50,[5],1480 nM (active)
same,AC50,[6],3720 nM (active)
same,outcome,[9],inactive
same,AC50,[7],468 nM (active)
same,fold change,[10]; [21],1.01 (inactive)
same,fold change,[10]; [22],1.08
same,cell count,[10]; [23],3740
same,cell count,[10]; [24],3720
same,z-score,[11]; [25],-0.561 (inactive)
same,z-score,[11]; [26],-0.494
C#Cc1cccc(Nc2ncnc3cc(OC)c(OCCCCCCC(=O)NO)cc23)c1,AC50,[1],742 nM (active)
same,AC50,[2],398 nM (active)
same,AC50,[3],148 nM (active)
same,AC50,[4],418 nM (active)
same,AC50,[5],661 nM (active)
same,AC50,[6],417 nM (active)
same,AC50,[9],74.3 nM (active)
same,AC50,[7],833 nM (active)
same,fold change,[10]; [21],0.901 (inactive)
same,fold change,[10]; [22],0.807
same,cell count,[10]; [23],1090
same,cell count,[10]; [24],1210
same,SSMD,[12],-4.22
same,cell count,[12],7310
same,plate-normalised HSF1 focus index,[12],0.849 (inactive)
same,z-score,[11]; [25],1.07 (inactive)
same,z-score,[11]; [26],1.33
same,viability,"[13]; at 0.000305 µM, OCI-C5x cells, with rucaparib 10 µM, 100% = cells with rucaparib alone",114% (inactive)
same,viability,"[13]; at 0.000305 µM, OCI-C5x cells, without rucaparib",114% (inactive)
same,viability,"[13]; at 0.000305 µM, OCI-P5x cells, with rucaparib 20 µM, 100% = cells with rucaparib alone",108% (inactive)
same,viability,"[13]; at 0.000305 µM, OCI-P5x cells, without rucaparib",96.4% (active)
same,viability,"[13]; at 0.00122 µM, OCI-C5x cells, with rucaparib 10 µM, 100% = cells with rucaparib alone",111% (inactive)
same,viability,"[13]; at 0.00122 µM, OCI-C5x cells, without rucaparib",113% (inactive)
same,viability,"[13]; at 0.00122 µM, OCI-P5x cells, with rucaparib 20 µM, 100% = cells with rucaparib alone",104% (inactive)
same,viability,"[13]; at 0.00122 µM, OCI-P5x cells, without rucaparib",98.8% (active)
same,viability,"[13]; at 0.00488 µM, OCI-C5x cells, with rucaparib 10 µM, 100% = cells with rucaparib alone",118% (inactive)
same,viability,"[13]; at 0.00488 µM, OCI-C5x cells, without rucaparib",106% (inactive)
same,viability,"[13]; at 0.00488 µM, OCI-P5x cells, with rucaparib 20 µM, 100% = cells with rucaparib alone",113% (inactive)
same,viability,"[13]; at 0.00488 µM, OCI-P5x cells, without rucaparib",111% (inactive)
same,viability,"[13]; at 0.0195 µM, OCI-C5x cells, with rucaparib 10 µM, 100% = cells with rucaparib alone",112% (inactive)
same,viability,"[13]; at 0.0195 µM, OCI-C5x cells, without rucaparib",112% (inactive)
same,viability,"[13]; at 0.0195 µM, OCI-P5x cells, with rucaparib 20 µM, 100% = cells with rucaparib alone",110% (inactive)
same,viability,"[13]; at 0.0195 µM, OCI-P5x cells, without rucaparib",109% (inactive)
same,viability,"[13]; at 0.0781 µM, OCI-C5x cells, with rucaparib 10 µM, 100% = cells with rucaparib alone",113% (inactive)
same,viability,"[13]; at 0.0781 µM, OCI-C5x cells, without rucaparib",113% (inactive)
same,viability,"[13]; at 0.0781 µM, OCI-P5x cells, with rucaparib 20 µM, 100% = cells with rucaparib alone",107% (inactive)
same,viability,"[13]; at 0.0781 µM, OCI-P5x cells, without rucaparib",108% (inactive)
same,viability,"[13]; at 0.313 µM, OCI-C5x cells, with rucaparib 10 µM, 100% = cells with rucaparib alone",87.3% (active)
same,viability,"[13]; at 0.313 µM, OCI-C5x cells, without rucaparib",85.9% (active)
same,viability,"[13]; at 0.313 µM, OCI-P5x cells, with rucaparib 20 µM, 100% = cells with rucaparib alone",91.1% (active)
same,viability,"[13]; at 0.313 µM, OCI-P5x cells, without rucaparib",98.9% (active)
same,viability,"[13]; at 1.25 µM, OCI-C5x cells, with rucaparib 10 µM, 100% = cells with rucaparib alone",10.5% (active)
same,viability,"[13]; at 1.25 µM, OCI-C5x cells, without rucaparib",39.1% (active)
same,viability,"[13]; at 1.25 µM, OCI-P5x cells, with rucaparib 20 µM, 100% = cells with rucaparib alone",3.13% (active)
same,viability,"[13]; at 1.25 µM, OCI-P5x cells, without rucaparib",21.8% (active)
same,viability,"[13]; at 5 µM, OCI-C5x cells, with rucaparib 10 µM, 100% = cells with rucaparib alone",5.56% (active)
same,viability,"[13]; at 5 µM, OCI-C5x cells, without rucaparib",5.78% (active)
same,viability,"[13]; at 5 µM, OCI-P5x cells, with rucaparib 20 µM, 100% = cells with rucaparib alone",1.22% (active)
same,viability,"[13]; at 5 µM, OCI-P5x cells, without rucaparib",1.21% (active)
same,inhibition,"[14]; at 0.5 µM, stronger effect = higher value",17.8% (inactive) and 78.4% (inactive)
same,inhibition,"[14]; measured here: combination with BGB IC20, at 0.005 µM",-22.9% and -21.6%
same,inhibition,"[14]; measured here: combination with BGB IC40, at 0.005 µM",-38.4% and -30.8%
same,inhibition,"[14]; measured here: combination with BGB IC40, at 0.05 µM",-32.8% and -22.5%
same,inhibition,"[14]; measured here: combination with cisplatin, at 0.5 µM, stronger effect = higher value",83.8% and 104%
same,inhibition,"[14]; measured here: combination with cisplatin, at 5 µM, stronger effect = higher value",112% and 113%
same,inhibition,"[15]; BGB combo, at 5 µM",99.5% and 95.1%
same,inhibition,[15]; at 0.5 µM,-1.62% (inactive) and 3.24% (inactive)
same,inhibition,"[15]; cisplatin combo, at 5 µM",99.9% and 94.2%
same,inhibition,"[15]; measured here: with BGB IC20 combination, at 0.5 µM",-9.96% and -0.599%
same,inhibition,"[15]; measured here: with cisplatin IC20 combination, at 0.5 µM",6.06% and 12.1%
same,inhibition,"[15]; single agent, at 5 µM",99.8% and 96.9%
same,inhibition,"[16]; BGB IC20 combo, at 0.005 µM",68.4% and 23%
same,inhibition,"[16]; BGB IC40 combo, at 0.005 µM",78.3% and 29.4%
same,inhibition,"[16]; BGB IC40 combo, at 0.05 µM",98% and 101%
same,inhibition,[16]; at 0.5 µM,-18.6% (inactive) and -24.1% (inactive)
same,inhibition,"[16]; cisplatin combo, at 0.05 µM",97.9% and 101%
same,inhibition,"[16]; cisplatin combo, at 0.5 µM",-22% and -24.1%
same,inhibition,"[16]; cisplatin combo, at 5 µM",-70.9% and -33.8%
same,inhibition,"[16]; measured here: 5 uM single agent, at 5 µM",-13.9% and -10.2%
same,inhibition,[17]; at 0.5 µM,11.7% (inactive) and 4.4% (inactive)
same,inhibition,"[17]; measured here: with BGB IC20, at 0.5 µM",-2.94% and -22.5%
same,inhibition,"[17]; measured here: with BGB IC20, at 5 µM",99.7% and 73%
same,inhibition,"[17]; measured here: with cisplatin IC20, at 0.5 µM",26% and 9.91%
same,inhibition,"[17]; measured here: with cisplatin IC20, at 5 µM",67.6% and 94.8%
same,inhibition,"[17]; single agent, at 5 µM",99.9% and 74.9%
same,inhibition,[18]; at 0.5 µM,-4.99% (inactive) and -13.2% (inactive)
same,inhibition,"[18]; measured here: BGB combination, at 0.5 µM",-10.9% and -11.9%
same,inhibition,"[18]; measured here: BGB combination, at 5 µM",61.3% and 55.7%
same,inhibition,"[18]; measured here: cisplatin combination, at 0.5 µM",-18.9% and -27.4%
same,inhibition,"[18]; measured here: cisplatin combination, at 5 µM",74.5% and 60.7%
same,inhibition,[19]; at 0.5 µM,82% (active) and 58.2% (inactive)
same,inhibition,"[19]; cisplatin combination, at 0.5 µM",99.1% and 87.2%
same,inhibition,"[19]; cisplatin combination, at 5 µM",103% and 101%
same,inhibition,"[19]; measured here: BGB IC40 combination 0.05 uM, at 0.05 µM",-29.2% and 20%
same,inhibition,"[19]; single agent, at 5 µM",106% and 108%
same,inhibition,[20]; at 0.5 µM,69.7% (inactive) and 45.9% (inactive)
same,inhibition,"[20]; cisplatin combo, at 5 µM",96.3%
same,inhibition,"[20]; measured here: BGB IC40 combination, at 0.05 µM",-10.5% and -3.2%
same,inhibition,"[20]; measured here: combination with cisplatin, at 0.5 µM",82.3% and 57.4%
same,inhibition,"[20]; single agent, at 5 µM",89.6% and 92.4%
